# Source: the supplement of paper PMC8728848
# The full list was thinned out, with the strongest signals kept by preference.
# B1: PpFlo1 (Pichia pastoris) (protein)
# chain: MGSSHHHHHHSSGLVPRGSHMQESGDGDISDSAYACDIDATRYDGFNATIYEFQPGDGRLTRDPVFMSTGYLNRTQLHSITGVTDPGFSIYTPGVPTTTLYGIPNVNWENLLLELKGYFRAEVSGDYGLSLRNIDDSAILFFGKETAFQCCNENSISNEASTDYSLFTIFRQEGDETTNLDSFTYTQYLEAGKYYPVRTFFVNIERHAVFNFTMTLPDGTELTDFHNYIYQFGALDEEQCQA
# Experiments:
# Test in all cases: glycan array binding signal (z-score within array); higher = stronger binding
# Settings in all cases: glycan notation: IUPAC condensed, linker removed
# [1] = target: GlcNAc(a1-4)Gal(b1-4)GlcNAc
# In short: (§1)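 The binding signal is a Z-score computed within each array. Data were drawn from 3228 arrays in the Consortium for Functional Glycomics database, restricted to those with a known protein sequence. Scores were averaged over arrays of the same protein sequence at different concentrations or buffers, and over linkers, and negative values can be taken as non-binding.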
# [2] = target: GlcNAc(a1-4)Gal(b1-4)GlcNAc(b1-3)Gal(b1-4)GlcNAc(b1-3)Gal(b1-4)GlcNAc
# In short: as §1
# [3] = target: GlcNAc(b1-2)[GlcNAc(b1-4)]Man(a1-3)[GlcNAc(b1-2)Man(a1-6)]Man(b1-4)GlcNAc(b1-4)GlcNAc
# In short: as §1
# [4] = target: GlcNAc(b1-2)[GlcNAc(b1-6)]Man(a1-6)[GlcNAc(b1-2)Man(a1-3)]Man(b1-4)GlcNAc(b1-4)GlcNAc
# In short: as §1
# [5] = target: GlcNAc(b1-2)[GlcNAc(b1-6)]Man(a1-6)[GlcNAc(b1-2)Man(a1-3)]Man(b1-4)GlcNAc(b1-4)[Fuc(a1-6)]GlcNAc
# In short: as §1
# [6] = target: GlcNAc(b1-3)Gal(b1-4)GlcNAc(b1-3)Gal(b1-4)GlcNAc
# In short: as §1
# [7] = target: GlcNAc(b1-3)Gal(b1-4)GlcNAc(b1-3)Gal(b1-4)GlcNAc(b1-2)Man(a1-3)[GlcNAc(b1-3)Gal(b1-4)GlcNAc(b1-3)Gal(b1-4)GlcNAc(b1-2)Man(a1-6)]Man(b1-4)GlcNAc(b1-4)GlcNAc
# In short: as §1
# [8] = target: GlcNAc(b1-3)Gal(b1-4)GlcNAc(b1-3)Gal(b1-4)GlcNAc(b1-3)GalNAc
# In short: as §1
# [9] = target: GlcNAc(b1-3)Gal(b1-4)GlcNAc(b1-3)[GlcNAc(b1-3)Gal(b1-4)GlcNAc(b1-3)]GalNAc
# In short: as §1
# GlcNAc(b1-3)Man = target: GlcNAc(b1-3)Man
# In short: as §1
# [10] = target: GlcNAc(b1-6)Gal(b1-4)GlcNAc
# In short: as §1
# GlcNAc(b1-6)GalNAc = target: GlcNAc(b1-6)GalNAc
# In short: as §1
# Kdn(a2-3)Gal(b1-4)Glc = target: Kdn(a2-3)Gal(b1-4)Glc
# In short: as §1
# [11] = target: Man(a1-2)Man(a1-6)[Man(a1-3)]Man(a1-6)[Man(a1-2)Man(a1-2)Man(a1-3)]Man
# In short: as §1
# Man(a1-3)[Man(a1-6)]Man = target: Man(a1-3)[Man(a1-6)]Man
# In short: as §1
# [12] = target: Neu5Ac(a2-3)Gal(b1-3)GalNAc
# In short: as §1
# [13] = target: Neu5Ac(a2-3)Gal(b1-3)GlcNAc(b1-3)Gal(b1-3)GlcNAc
# In short: as §1
# [14] = target: Neu5Ac(a2-3)Gal(b1-3)GlcNAc(b1-6)GalNAc
# In short: as §1
# [15] = target: Neu5Ac(a2-3)Gal(b1-4)GlcNAc(b1-3)Gal
# In short: as §1
# [16] = target: Neu5Ac(a2-3)Gal(b1-4)GlcNAc(b1-3)Gal(b1-3)GlcNAc
# In short: as §1
# [17] = target: Neu5Ac(a2-3)Gal(b1-4)GlcNAc(b1-3)Gal(b1-4)GlcNAc(b1-3)[Neu5Ac(a2-3)Gal(b1-4)GlcNAc(b1-3)Gal(b1-4)GlcNAc(b1-6)]GalNAc
# In short: as §1
# [18] = target: Neu5Ac(a2-6)Gal(b1-4)GlcNAc(b1-2)Man(a1-3)[Neu5Ac(a2-6)Gal(b1-4)GlcNAc(b1-2)Man(a1-6)]Man(b1-4)GlcNAc(b1-4)[Fuc(a1-6)]GlcNAc
# In short: as §1
# [19] = target: Neu5Ac(a2-6)Gal(b1-4)GlcNAc(b1-2)Man(a1-6)[Man(a1-3)]Man(b1-4)GlcNAc(b1-4)GlcNAc
# In short: as §1
# [20] = target: Neu5Ac(a2-6)Gal(b1-4)GlcNAc(b1-3)Gal(b1-4)GlcNAc(b1-3)GalNAc
# In short: as §1
# [21] = target: Neu5Ac(a2-6)Gal(b1-4)GlcNAc(b1-3)Gal(b1-4)[Fuc(a1-3)]GlcNAc(b1-3)Gal(b1-4)[Fuc(a1-3)]GlcNAc
# In short: as §1
# [22] = target: Neu5Ac(a2-6)Gal(b1-4)GlcNAc(b1-3)[Neu5Ac(a2-6)Gal(b1-4)GlcNAc(b1-6)]GalNAc
# In short: as §1
# [23] = target: Neu5Ac(a2-6)Gal(b1-4)GlcNAc6S
# In short: as §1
# Neu5Ac(a2-8)Neu5Ac = target: Neu5Ac(a2-8)Neu5Ac
# In short: as §1
# [24] = target: Neu5Ac(b2-6)Gal(b1-4)GlcNAc
# In short: as §1
# [25] = target: Neu5Ac9Ac(a2-6)Gal(b1-4)GlcNAc
# In short: as §1
# [26] = target: Neu5Gc(a2-6)Gal(b1-4)GlcNAc
# In short: as §1
binder,measurement,setting,value
B1,glycan array binding signal (z-score),[1],0.008
same,glycan array binding signal (z-score),[2],0.046
same,glycan array binding signal (z-score),[3],-0.171
same,glycan array binding signal (z-score),[4],-0.18
same,glycan array binding signal (z-score),[5],0.03
same,glycan array binding signal (z-score),[6],0.551
same,glycan array binding signal (z-score),[7],0.609
same,glycan array binding signal (z-score),[8],-0.514
same,glycan array binding signal (z-score),[9],-0.39
same,glycan array binding signal (z-score),GlcNAc(b1-3)Man,1.9
same,glycan array binding signal (z-score),[10],-0.375
same,glycan array binding signal (z-score),GlcNAc(b1-6)GalNAc,-0.373
same,glycan array binding signal (z-score),Kdn(a2-3)Gal(b1-4)Glc,-0.2
same,glycan array binding signal (z-score),[11],-0.565
same,glycan array binding signal (z-score),Man(a1-3)[Man(a1-6)]Man,-0.074
same,glycan array binding signal (z-score),[12],-0.261
same,glycan array binding signal (z-score),[13],-0.308
same,glycan array binding signal (z-score),[14],-0.067
same,glycan array binding signal (z-score),[15],-0.31
same,glycan array binding signal (z-score),[16],-0.004
same,glycan array binding signal (z-score),[17],0.078
same,glycan array binding signal (z-score),[18],0.148
same,glycan array binding signal (z-score),[19],-0.445
same,glycan array binding signal (z-score),[20],-0.424
same,glycan array binding signal (z-score),[21],0.701
same,glycan array binding signal (z-score),[22],0.261
same,glycan array binding signal (z-score),[23],2.26
same,glycan array binding signal (z-score),Neu5Ac(a2-8)Neu5Ac,0.146
same,glycan array binding signal (z-score),[24],0.76
same,glycan array binding signal (z-score),[25],-0.44
same,glycan array binding signal (z-score),[26],0
